# Data published in PubChem BioAssay (NCI).
# Compounds without any hit were thinned out: in the full panel of roughly 83,000, 20% have a hit.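 Activity criterion: percent growth below 10, measured after cells in 96-well plates were exposed to a single compound concentration for 48 hours.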 Values without a mark were called inactive. Calls of active or inactive are those of the source.
# Key:
# Assay in all cases: NCI-60 one-dose screen, 48 h (100 = growth as untreated, 0 = no growth, -100 = all killed)
# Details in all cases: 10 µM unless noted
# SK-MEL-2 melanoma = test system: SK-MEL-2 melanoma
# EKVX NSCLC = test system: EKVX NSCLC
# SN12C renal = test system: SN12C renal
# UO-31 renal = test system: UO-31 renal
# TK-10 renal = test system: TK-10 renal
# ACHN renal = test system: ACHN renal
# CAKI-1 renal = test system: CAKI-1 renal
# A498 renal = test system: A498 renal
# CCRF-CEM leukemia = test system: CCRF-CEM leukemia
# MOLT-4 leukemia = test system: MOLT-4 leukemia
SMILES,growth (SK-MEL-2 melanoma),growth (EKVX NSCLC),growth (SN12C renal),growth (UO-31 renal),growth (TK-10 renal),growth (ACHN renal),growth (CAKI-1 renal),growth (A498 renal),growth (CCRF-CEM leukemia),growth (MOLT-4 leukemia)
COc1cc(C)c2c(=O)c3c(oc2c1)C(=O)c1c(O)c(OC)cc(O)c1C3=O,-25.7% (active),32.6%,16.8%,0.808% (active),23.8%,0.624% (active),12.6%,89%,10.4%,–
C#CC[C@@H]1C[C@]2(C)[C@H]3CC=C4[C@H]5CC(C)(C)CC[C@]5(C(=O)NCCCCN)CC[C@@]4(C)[C@]3(C)CC[C@H]2C(C)(C)[C@H]1OC(C)=O,98.9%,81.1%,-51.2% (active),-44.3% (active),-27.5% (active),-91.6% (active),-70% (active),104%,17.9%,–
O=C(c1ccc(C(F)(F)F)c(Cl)c1)N(Cc1ccc(Cl)cc1)c1ccc(-c2cc(C(F)(F)F)[nH]n2)c(O)c1,-18.3% (active),0.0577% (active),14.6%,5.66% (active),5.25% (active),3.03% (active),1.19% (active),-21.4% (active),10.4%,–
CC[C@H](Nc1nc(N)nc(C2CC2)c1C#N)c1nc2cccc(NCc3ccc(C(=O)NO)cc3)c2c(=O)n1-c1ccccc1,26.2%,0.322% (active),9.34% (active),-80% (active),5.55% (active),-21% (active),-44.5% (active),-8.64% (active),8.87% (active),–
CN1CCN(Cc2ccc(NC(=O)c3cnc(F)c(C#Cc4cnc(N)c5ncccc45)c3)cc2C(F)(F)F)CC1,-30.1% (active),23.7%,11.7%,7.5% (active),28.7%,10.1%,13.1%,-25.8% (active),18.2%,8.73% (active)
CCCCCCCCCCCCCCCCS(=O)(=O)Nc1cc(C(=O)NN)cc(C(=O)NN)c1,114%,47.1%,72.9%,65%,68.6%,77.1%,49%,90.4%,34.3%,21.5%
Nc1cccc(S(=O)(=O)c2cccc(N)c2)c1,116%,105%,112%,95.8%,123%,102%,98.4%,108%,102%,10.4%
COC(=O)/C=C/c1cc(OC(C)=O)c2c(c1)[C@@H](C(=O)OC)[C@H](c1ccc(OC(C)=O)c(OC(C)=O)c1)O2,37.9%,34.2%,24.2%,39.3%,48.5%,24.3%,17.9%,-14.3% (active),6.74% (active),–
COc1cc(/C=C/C(=O)c2c(C)nc3ccccc3c2C)ccc1OCCCOc1cc2c(cc1OC)C(=O)N1CCC[C@H]1C=N2,-61.3% (active),-76.4% (active),10.2%,14.2%,-65.8% (active),-41.2% (active),4.18% (active),-76.4% (active),-48.6% (active),-25.5% (active)
CO[C@@]12[C@@H]3NC3CN1C1=C(C(=O)C(N)=C(C)C1=O)[C@@H]2COC(N)=O (some centres undefined),-11.2% (active),49.6%,24.6%,5.54% (active),9.47% (active),-10.3% (active),14.9%,-82.9% (active),27.1%,–
CC(=O)N[C@@H](CCC(N)=O)C(=O)O,118%,107%,85.7%,65.7%,107%,94.7%,73.8%,86.6%,–,–
COc1cccc(CC(C)=C(c2ccc(OCCCN(C)C)cc2)c2ccc(OCCCN(C)C)cc2)c1,-76.5% (active),-83.9% (active),-84.7% (active),-97.8% (active),-93% (active),-98.3% (active),-97.7% (active),18.6%,-53.3% (active),-61.4% (active)
CCCCOc1ncnc2nc[nH]c12,104%,112%,102%,99.7%,101%,101%,106%,97%,113%,–
O=S(=O)(NCC[C@@H]1C[C@H]1c1ccc2ccccc2c1)c1ccc(C(F)(F)F)cc1,104%,91.1%,92.9%,81.7%,100%,99.2%,79.4%,94.2%,85%,–
C/C(CC(=O)NNc1ccc([N+](=O)[O-])cc1)=N\Nc1ccc([N+](=O)[O-])cc1,111%,54.1%,68.9%,40%,93.4%,47.5%,31.3%,81%,48.6%,29.2%
Cc1nc2n[nH]c(N)c2nc1C,103%,106%,103%,87%,104%,104%,106%,120%,101%,–
CN1CCN(Cc2ccc(NC(=O)c3ccc(C#N)c(C#Cc4cnc(N)c5ncccc45)c3)cc2C(F)(F)F)CC1,72.4%,96.6%,86.3%,-81.8% (active),76.9%,-56.4% (active),94.1%,89.5%,27%,59.6%
COC(=O)CNS(=O)(=O)c1ccc2c(c1)Cc1cc(S(=O)(=O)NCC(=O)OC)ccc1-2,108%,99.6%,97.5%,87.1%,107%,102%,92.1%,106%,104%,–
Cc1ccc(/C=C/C(=N/N=C(N)N)c2ccccc2)cc1,49.3%,35.4%,34.3%,21.7%,44%,48.5%,16.4%,-5.04% (active),25.2%,–
COc1cc2c(cc1C)NC(=O)/C2=C\c1c[nH]c2ccccc12,76.4%,74.5%,67.8%,27.6%,83.7%,61.8%,10.6%,78.5%,53.6%,24.4%
CCCCNCCC(O)c1cc2ccc(C(F)(F)F)cc2c2cc(C(F)(F)F)ccc12 (centres undefined),-70.1% (active),-54% (active),-75.2% (active),-88.8% (active),-91.8% (active),-82.8% (active),-74.7% (active),-6.76% (active),-45.5% (active),–
CC(=O)c1ccc(Nc2nc(Cl)nc(Oc3c(Cl)cccc3Cl)n2)cc1,97.1%,77.2%,93.1%,77.8%,115%,98.3%,85.5%,69.3%,91%,77.1%
CN1CCN(Cc2ccc(NC(=O)c3cncc(C#Cc4cnc5cccnn45)c3)cc2C(F)(F)F)CC1,-58.6% (active),-39.1% (active),3.05% (active),0.419% (active),-4.27% (active),5.04% (active),5.93% (active),-33.1% (active),5.9% (active),-1.76% (active)
O=C(O)C1[S][Sb]([CH](C(=O)O)[CH](C(=O)O)[Sb]2[S]C(C(=O)O)C(C(=O)O)[S]2)[S]C1C(=O)O (centres undefined),64.7%,98%,90.2%,77.4%,124%,96.5%,96.3%,101%,52.9%,–
O=C(NC1CC1)c1ccc(-c2nc3ccc4[nH]ncc4c3c3c2CCCC3)cc1,2.88% (active),55.6%,48.4%,25.9%,8.68% (active),17.1%,0.658% (active),-5.47% (active),29.7%,–
